The record followed here is PubChem BioAssay (NCATS).

Test [1] can be described thus: qHTS for identification of novel therapeutic agents for treatment of microphthalmiaassociated transcription factor (MiT) renal cell carcinoma (RCC) (AID 1963991). To be noted: CellTiter-Glo, 48 h, stronger effect = lower value. Put shortly: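 Three TFE3-fusion RCC lines (UOK109, UOK124, UOK145), 500 cells/well in complete medium, were treated with MIPE 4.0 compounds for 48 hours at 37 C. Viability was by CellTiter-Glo luminescence, normalized to DMSO (100%) and empty wells (0%); curves fitted over 11 concentrations.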
In general terms: qHTS replaces the single test concentration by a dilution series.

The nature of test [2]: qHTS profiling for inhibitors of Plasmodium falciparum proliferation (AID 504749). Also: potency is read from the fitted curve at half-maximal effect.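 As to activity, negative = inhibition: 0% = DMSO vehicle and full inhibition = artemisinin control.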 As to all read-outs here: nearly all actives have a fitted effect of over 60% in size. The settings on record: P. falciparum in erythrocytes, SYBR Green DNA, 72 h; for activity, negative = inhibition: at 28.7 µM (top of the series). Put shortly: (§1)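 Quantitative HTS: compounds pinned into medium, infected erythrocytes added (0.3% parasitemia, 2.5% hematocrit), 72 h culture at 37 C under 5% CO2. Saponin/Triton lysis with SYBR Green I, overnight RT, then fluorescence read.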

The test system of test [3] is 3D7. Described as above. The settings on record: P. falciparum in erythrocytes, SYBR Green DNA, 72 h; series mostly up to 28.7 µM. In a few lines: as §1
For test [4], the system named is 7G8. The test is described as above. The settings on record: P. falciparum in erythrocytes, SYBR Green DNA, 72 h; series mostly up to 28.7 µM. Put shortly:
as §1

The test system of test [5] is AA1029. Described as above. The settings on record: P. falciparum in erythrocytes, SYBR Green DNA, 72 h; series mostly up to 28.7 µM. In a few lines: as §1
Test [6] concerns AS120. Described as above. To be noted: P. falciparum in erythrocytes, SYBR Green DNA, 72 h; series mostly up to 28.7 µM. In a few lines:
as §1

Test [7] deals with ATS189. The description is as above. The settings on record: P. falciparum in erythrocytes, SYBR Green DNA, 72 h; series mostly up to 28.7 µM. Put shortly: as §1
The test system of test [8] is ATS95. The description is as above. The settings on record: P. falciparum in erythrocytes, SYBR Green DNA, 72 h; series mostly up to 28.7 µM. In a few lines: as §1
The subject of test [9] is C2A. The description is as above. To be noted: P. falciparum in erythrocytes, SYBR Green DNA, 72 h; series mostly up to 28.7 µM. In a few lines:
as §1

The subject of test [10] is CP185. The description is as above. The settings on record: P. falciparum in erythrocytes, SYBR Green DNA, 72 h; series mostly up to 28.7 µM. In a few lines: as §1
Test [11] deals with CP191. The description is as above. To be noted: P. falciparum in erythrocytes, SYBR Green DNA, 72 h; series mostly up to 28.7 µM. Put shortly: as §1
Test [12] concerns CP192. The description is as above. To be noted: P. falciparum in erythrocytes, SYBR Green DNA, 72 h; series mostly up to 28.7 µM. In a few lines:
as §1

Test [13] relates to CP194. The test is described as above. The settings on record: P. falciparum in erythrocytes, SYBR Green DNA, 72 h; series mostly up to 28.7 µM. In a few lines:
as §1

Test [14] relates to CP201. The test is described as above. The settings on record: P. falciparum in erythrocytes, SYBR Green DNA, 72 h; series mostly up to 28.7 µM. In a few lines:
as §1

A short description of test [15]: qHTS drug screen for cell cycle checkpoint inhibitors in PARPi-resistant BRCA-mutant ovarian cancer cell lines. (AID 1963452; calls by dose curve). The settings on record: PEO1/OlaR viability, CellTiter-Glo luminescence, 96 h, stronger effect = lower value. In a few lines: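 PEO1, PEO4 and PEO1/OlaR ovarian cancer cells, 600 per well, exposed 96 h at 37C to a dilution series. Viability read by CellTiter-Glo luminescence, normalized to DMSO and empty wells; activity summarized as Z-AUC.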

[16] abbreviates: TFE3-RCC UOK109 viability, measured here: UOK109 Z-AUC.
Setting [17] is: TFE3-RCC viability, measured here: UOK124 Z-AUC.
The mark [18] stands for this setting: TFE3-RCC viability, measured here: UOK145 Z-AUC.
[19] abbreviates: measured here: PEO1 parental Z-AUC.

Each structure is given as a SMILES string. Inconclusive results are not listed. Activity calls are given as the source filed them. Unless noted, calls follow the shape of the dose curve; as a rule, active = well fitted inhibition curve with a large enough effect; inconclusive = small, poorly fitted or top-dose-only effect; inactive = flat fitted curve, though single readings scatter.

For the compound `Cc1nc2n(c(=O)c1CCN1CCC(c3noc4cc(F)ccc34)CC1)CCCC2`, the z-score in test [1] (setting [16]) came to 0.0752; in test [1] (setting [17]), 0.441; in test [1] (setting [18]) it was 0.372. The results for the activity, negative = inhibition in [2] (parasite line A) and in [2] (parasite line B) were 8.34% (inactive) and 15.8% (inactive), respectively. Also, the Potency entry in [3], in test [5], in [6], in test [7], in test [8] and in test [9] was “inactive” each time. Besides, the Potency result in [10], in test [11], in test [12], in test [13] and in [14] was “inactive” in each case. In addition, the Potency in test [4] was 10 µM (active).

On to `Nc1cccc2c1CN(C1CCC(=O)NC1=O)C2=O` (configuration not stated), for which the z-score came out at 0.87 in test [1] (setting [16]), 1.94 in test [1] (setting [17]) and 0.731 in [1] (setting [18]). Further, the activity, negative = inhibition was 12.2% (inactive) in test [2] (parasite line A) and 5.27% (inactive) in test [2] (parasite line B). For the same compound, the Potency result in test [3], in test [4], in test [5], in [6], in test [7] and in [8] was “inactive” throughout. For the same compound, the Potency entry in test [9], in [10], in test [11], in test [12], in test [13] and in test [14] was “inactive” each time.

For `Cc1ccc(NC(=O)c2ccc(CN3CCN(C)CC3)cc2)cc1Nc1nccc(-c2cccnc2)n1`, the Z-AUC in test [15] is -0.776 (inactive); in test [15] (setting [19]), -0.808; in [15] (measured here: PEO4 Z-AUC) it was -0.886. For the same compound, the Potency in [2] (parasite line B) is 11.2 µM (active); in test [4], 7.94 µM (active); in test [5], 11.2 µM (active); in test [6], 8.91 µM (active); in [7], 12.6 µM (active); in test [8], 10 µM (active). Besides, the Potency in test [9] is 11.2 µM (active).

Take `COC(=O)N[C@H](C(=O)N[C@@H](Cc1ccccc1)[C@@H](O)CN(Cc1ccc(-c2ccccn2)cc1)NC(=O)[C@@H](NC(=O)OC)C(C)(C)C)C(C)(C)C`: the z-score is 0.351 in test [1] (setting [16]), -0.0676 in test [1] (setting [17]) and 2.98 in test [1] (setting [18]).

Consider `O=C(OC1C[C@H]2CC[C@@H](C1)[N+]21CCCC1)C(O)(c1ccccc1)c1ccccc1` (some centres not stated), for which the z-score was 0.286 in test [1] (setting [16]), 0.765 in test [1] (setting [17]) and 0.653 in test [1] (setting [18]). The Potency in test [4] is 6.31 µM (active); in [5] it was 2.51 µM (active); in [9] it was 5.01 µM (active); in test [10], 2.82 µM (active); in test [12], 3.79 µM (active).

With `CN1CCC(=C2c3ccccc3CCc3sccc32)CC1`, the Z-AUC in [15] was -0.614 (inactive); in [15] (setting [19]) it was -1.2; in test [15] (measured here: PEO4 Z-AUC), -0.893. For the same compound, the activity, negative = inhibition in [2] (parasite line A) is -27.4% (inactive); in test [2] (parasite line B), -20.6% (inactive). In addition, the Potency result in test [3] and in test [9] was “inactive” in each case. In addition, the figures for the Potency in test [4] and in test [5] were 11.2 µM (active) and 6.31 µM (active), respectively.

On to `CCC[C@@H]1C[C@@H](C(=O)N[C@@H]([C@H]2O[C@H](SC)[C@H](O)[C@@H](O)[C@H]2O)[C@@H](C)O)N(C)C1`, for which, in test [7], the Potency result is “inactive”.

`CCCCCCCCOc1ccccc1C(=O)Nc1ccc(C(=O)OCC[N+](C)(CC)CC)cc1`: the Potency in [2] (parasite line A) was 12.6 µM (active); in test [2] (parasite line B) it was 10 µM (active); in test [3] it was 10 µM (active); in test [4], 12.6 µM (active); in test [5], 10 µM (active); in test [8] it was 7.94 µM (active). The Potency in test [9] was 12.6 µM (active); in test [10], 8.91 µM (active); in [11] it was 7.94 µM (active).

As for `Cc1cc(=O)oc2cc(O)ccc12`, the values for the Z-AUC in test [15], in [15] (setting [19]) and in [15] (measured here: PEO4 Z-AUC) were 0.0735 (inactive), 0.832 and 0.848, respectively. Moreover, the Potency entry in test [4], in test [5], in test [8], in [11], in test [12] and in [13] was “inactive” throughout. Further, the Potency entry in test [14] was “inactive”.

Consider `C[C@H](Cn1cnc2c(N)ncnc21)OCP(=O)(O)O`, for which the z-score was 0.368 in [1] (setting [16]), 0.295 in test [1] (setting [17]) and 0.62 in test [1] (setting [18]). Further, the activity, negative = inhibition in test [2] (parasite line A) is 2.65% (inactive); in [2] (parasite line B) it was 3.87% (inactive). In addition, the Potency result in test [3], in test [4], in [5], in test [6], in test [7] and in [8] was “inactive” throughout. Moreover, the Potency result in test [9], in test [10], in test [11], in test [12], in test [13] and in test [14] was “inactive” each time.

As to `CNC[C@@H](O)[C@@H](O)[C@H](O)[C@H](O)CO`, the z-score in test [1] (setting [16]) was 1.02; in test [1] (setting [17]), 0.532; in test [1] (setting [18]) it was 0.899. For the same compound, the activity, negative = inhibition is 7.09% (inactive) in test [2] (parasite line A) and 5.8% (inactive) in test [2] (parasite line B). For the same compound, the Potency entry in test [3], in [4], in [5], in [6], in test [7] and in test [8] was “inactive” each time. For the same compound, the Potency entry in test [9], in test [10], in test [11], in test [12], in test [13] and in test [14] was “inactive” each time.

Turning to `Cc1cccc(C)c1OCC(=O)N[C@@H](Cc1ccccc1)[C@@H](O)C[C@H](Cc1ccccc1)NC(=O)[C@H](C(C)C)N1CCCNC1=O`, the Potency is 8.91 µM (active) in test [2] (parasite line A); 5.01 µM (active) in test [2] (parasite line B); 7.08 µM (active) in test [3]; 0.794 µM (active) in [4]; 3.55 µM (active) in [5]; 1.41 µM (active) in [6]. The Potency in [7] is 3.98 µM (active); in test [8], 3.98 µM (active); in [9], 11.2 µM (active); in test [10], 10 µM (active); in test [11], 5.62 µM (active); in test [12], 6.75 µM (active). For the same compound, the Potency in test [13] is 7.57 µM (active); in [14], 10.7 µM (active).
